In the library only some 6.1% were active in any assay of this set; here they are far more common.
D1 PAM = Potentiators of Human D1 Dopamine Receptor: qHTS; D(1A) dopamine receptor (Homo sapiens), P21728; HEK293 TREx D1 cells, calcium flux, dopamine EC20 potentiation; potentiation, % at 10 µM; hit rate 0.036% among 360,000; AID 504651, 2011; in the data active means potentiation above about 30%
D1 antag = Antagonist of Human D 1 Dopamine Receptor: qHTS; D(1A) dopamine receptor (Homo sapiens), P21728; HEK293 TREx D1 cells, calcium flux, dopamine EC80; stronger effect = lower value; activity change, negative = inhibition, % at 10 µM; hit rate 3.2% among 360,000; in the data active means activity change below about -30%
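HEK293 T-REx cells expressing inducible, force-coupled D1 receptor; no-wash Ca dye, 30–90 min RT. Cmpd → 180 s read at 1 Hz → EC80 DA → 180 s read.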
ERG Ets-DNA blk = qHTS for Small Molecule Inhibitors of the ERG Ets/DNA interaction. Transcriptional regulator ERG (Homo sapiens), P11308. fluorescence polarization, His-ERG Ets domain / labelled DNA. Potency, µM (titrated, usually from 76.9 µM), usual class: inhibitors. hit rate 0.028% among 370,000; active means well fitted inhibition curve with a large enough effect in the polarisation, with a control signal flat; the % refers to the polarisation;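 further: polarization taken with two DNA probes labelled with fluorescein and Texas red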
Target sequence (P11308 whole entry, looked up, the tested form may be a part): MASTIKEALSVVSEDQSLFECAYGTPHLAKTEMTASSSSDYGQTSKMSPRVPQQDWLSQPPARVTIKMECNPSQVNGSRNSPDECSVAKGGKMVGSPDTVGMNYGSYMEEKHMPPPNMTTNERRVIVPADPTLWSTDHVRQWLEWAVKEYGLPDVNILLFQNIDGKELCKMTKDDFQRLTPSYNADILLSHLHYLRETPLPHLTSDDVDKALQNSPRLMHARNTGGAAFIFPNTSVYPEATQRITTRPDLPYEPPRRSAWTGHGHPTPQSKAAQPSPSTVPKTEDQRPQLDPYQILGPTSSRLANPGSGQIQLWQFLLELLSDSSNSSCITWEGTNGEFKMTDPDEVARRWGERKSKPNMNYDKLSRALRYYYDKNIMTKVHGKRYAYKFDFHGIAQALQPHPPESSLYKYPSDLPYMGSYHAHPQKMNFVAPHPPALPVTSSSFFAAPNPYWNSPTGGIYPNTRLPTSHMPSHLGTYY
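His-tagged ERG Ets domain (1 uM in the protein solution; 300mM KCl, 50mM Tris-HCl, 1mM EDTA, 1mM DTT, pH 7.5) received compound, then a probe mix of 5 nM fluorescein-DNA and 100nM Texas-615-DNA. Fluorescence polarization was read for both dyes.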
DRD3 antagonist = qHTS of D3 Dopamine Receptor Antagonist: qHTS | hit rate 2.5% among 360,000 | max response, negative = inhibition, % | D3R cells, DiscoveRx beta-arrestin luminescence, antagonist mode; stronger effect = lower value | AID 652054, 2013 | D(3) dopamine receptor (Homo sapiens), P35462; in the data active means max response below about -50%
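Cells expressing the human receptor were seeded at 1500 cells/well, incubated overnight at 37 degrees C in 5% CO2, then exposed to library compounds with dopamine controls for 90 minutes at 37 degrees C before luminescent detection.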
D3 ag = qHTS of D3 Dopamine Receptor Agonist: qHTS | hit rate 0.58% among 410,000 | D3R DiscoveRx beta-arrestin cells, luminescence, 90 min | D(3) dopamine receptor (Homo sapiens), P35462 | AID 652048, 2013 | max activation, %; in the data active means max activation above about 30%
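Cells at 1500/well, incubated overnight, then treated with pinned compounds (dopamine as control) for 90 min at 37 degrees C. DiscoveRx reagent added for 30 - 60 minutes at room temperature; luminescence read.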
D1 agonist = Allosteric Agonists of the Human D1 Dopamine Receptor: qHTS; D(1A) dopamine receptor (Homo sapiens), P21728; HEK293 T-REx D1 cells, calcium flux, agonist mode; activation, % at 2 µM; hit rate 1% among 360,000; in the data active means activation above about 30%
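Tetracycline-induced HEK293 TREx D1 cells, force-coupled to calcium signalling, were dye-loaded with a no-wash calcium kit. Compound was pin-added after a 10 s baseline. Fluorescence was read kinetically at 1 cycle/s for 180 s, with calcium rises flagged as agonism.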
Numbers stand for hits; ! = not active in a repeat.

For Cc1ccc(S(=O)(=O)NNC(=O)c2sccc2-n2cccc2)cc1 the results were D1 PAM inactive, D1 antag -43, ERG Ets-DNA blk inactive, DRD3 antagonist inactive, D3 ag inactive and D1 agonist inactive.
CCCCCCOc1ccc(N2C(=O)CC(SCCN)C2=O)cc1 (stereo not given) was read as D1 PAM inactive, D1 antag inactive, ERG Ets-DNA blk inactive, DRD3 antagonist inactive, D3 ag inactive and D1 agonist 64.
c1coc(-c2nnc3n2C2(CCCC2)Cc2ccccc2-3)c1 was read as D1 PAM inactive, D1 antag inactive, ERG Ets-DNA blk inactive, DRD3 antagonist inactive, D3 ag inactive and D1 agonist inactive.
`N#C/C(=C\c1ccccn1)c1nc2ccccc2s1` gave D1 PAM inactive, D1 antag inactive, ERG Ets-DNA blk inactive, DRD3 antagonist inactive, D3 ag inactive and D1 agonist 148.
c1ccc2c(c1)nc1n2C2(N3CCOCC3)CCCC2C1N1CCOCC1 (stereo not given) was read as D1 PAM inactive, D1 antag inactive, ERG Ets-DNA blk inactive, DRD3 antagonist inactive, D3 ag inactive and D1 agonist 47.
Screening C1=C[C@@H]2CCN(Cc3ccccc3)Cc3cccc(c32)C1 returned D1 PAM inactive, D1 antag inactive, ERG Ets-DNA blk inactive, DRD3 antagonist inconclusive, D3 ag inactive and D1 agonist inactive.
CCC(C(=O)OCC(=O)N(C)c1c(N)n(Cc2ccccc2)c(=O)[nH]c1=O)c1ccccc1 (stereo not given) was read as D1 PAM inactive, D1 antag inactive, ERG Ets-DNA blk inactive, DRD3 antagonist inactive, D3 ag inactive and D1 agonist inactive.
For CC(=O)Nc1ccc(CN2CCC2(C)C(=O)NC2CCN(Cc3ccccc3)CC2)cc1 (stereo not given) the results were DRD3 antagonist inactive and D3 ag inactive.
`Cc1cc(C)nc(SCCC(=O)N2CCOCC2)n1` gave D1 PAM inactive, D1 antag inactive, ERG Ets-DNA blk inactive, DRD3 antagonist inactive, D3 ag inactive and D1 agonist inactive.
CCC(C)(C)C1CCC(=NNC(=O)c2ccoc2C)CC1 (stereo not given) was read as D1 PAM inactive, D1 antag inactive, ERG Ets-DNA blk inactive, DRD3 antagonist inactive, D3 ag inactive and D1 agonist inactive.
Cc1sc2ncn(CC(=O)N3CCN(c4ccc(F)cc4)CC3)c(=O)c2c1S(=O)(=O)N1CCCCC1 was read as D1 PAM inactive, D1 antag inactive, ERG Ets-DNA blk inactive, D3 ag inactive and D1 agonist inactive.
For CC1CCCC(C)N1C(=O)CN1C(=O)NC2(CCOc3ccccc32)C1=O (stereo not given) the results were D1 PAM inactive, D1 antag -31, ERG Ets-DNA blk inactive, DRD3 antagonist inactive, D3 ag inactive and D1 agonist inactive.
For CCCc1cc(=O)n2[nH]c(NCc3c(F)cccc3Cl)nc2n1 the results were D1 PAM inactive, D1 antag -30!, ERG Ets-DNA blk inactive, DRD3 antagonist inactive, D3 ag inactive and D1 agonist inactive.
O=C1CCCN1CCCNCC(=O)N1c2ccccc2Sc2ccccc21 was read as D1 PAM inactive, D1 antag inactive, ERG Ets-DNA blk inactive, DRD3 antagonist -53.3, D3 ag inactive and D1 agonist inactive.
`N/C(Cc1cccc2ccccc12)=N\O` gave D1 PAM inactive, D1 antag inactive, ERG Ets-DNA blk inactive, DRD3 antagonist inactive, D3 ag 30 and D1 agonist inactive.
CCOc1ccc(C(=O)Nc2ccc(N3CCN(S(C)(=O)=O)CC3)cc2)cc1[N+](=O)[O-] was read as D1 PAM inactive, D1 antag inactive, ERG Ets-DNA blk inactive, DRD3 antagonist inactive, D3 ag inactive and D1 agonist inactive.
`COC(=O)c1c(-c2cccs2)csc1NC(=O)c1cc(OC)c(OC)c(OC)c1` gave D1 PAM inactive, D1 antag -66.4, ERG Ets-DNA blk inactive, D3 ag 35.7 and D1 agonist inactive.

Bioassay records as filed in PubChem.
